According to PubChem BioAssay (NCATS):
Inconclusive results are not listed. Active and inactive are the calls of the source. Calls come from the whole dose curve; as a rule, active = well fitted curve in the direction sought with a large enough effect; inconclusive = small, poorly fitted or top-dose-only effect, or another doubt; inactive = no such curve, though single readings can be large; an effect the other way counts as inactive or inconclusive.

Columns and labels:
[1] = Cell Viability - H-4-II-E (AID 543); note: % is set by controls: 0 for no effect and ±100 for the full control effect; nearly all actives have a fitted effect of over 35% in size
Outline: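 Rat hepatoma H-4-II-E cells (1500/well) were plated, incubated 5 hr at 37 °C, then exposed to compounds for 40 hr at 37 °C. Cellular ATP was read by CellTiter-Glo luminescence; AC50 came from Hill-equation fits of concentration-response data.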

[2] = Cell Viability - SH-SY5Y (AID 544); details: SH-SY5Y neuroblastoma cell viability; viability change, negative = cytotoxic: at 92.2 µM (top of the series); note: nearly all actives have a fitted effect of over 55% in size
Outline: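 Human neuroblastoma SH-SY5Y cells (1500/well) in complete medium were exposed to compounds for 40 hr at 37 °C; intracellular ATP was then quantified by CellTiter-Glo luminescence after 20 min at room temperature. AC50 came from Hill-equation concentration-response fits.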

[3] = Cell Viability - Renal Proximal Tubule (AID 545); note: nearly all actives have a fitted effect of over 40% in size
Outline: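 Primary rat renal proximal tubule cells (1000/well) were treated with compounds for 40 hr at 37 °C in complete medium. Intracellular ATP was measured by CellTiter-Glo luminescence, and AC50 values came from Hill-equation fits of concentration-response data.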

[4] = Cell Viability - Mesenchymal (AID 546);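 note: cells exposed to compound for 40 hours before reading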
Outline: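 Normal human renal glomerulus-derived kidney mesenchymal cells, 1000 per well in complete medium, were treated with compounds for 40 hr at 37 °C. Viability was read as intracellular ATP by CellTiter-Glo luminescence; AC50 values came from Hill-equation fits of qHTS concentration-response data.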

[5] = Cellular Toxicity (caspase-3) HepG2 (AID 654);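 note: cells exposed to compound for 16 hours before reading; 0% = DMSO alone and 100% = caspase signal from 100 µM tamoxifen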
Outline: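 HepG2 cells (1500/well) in complete medium were treated with compounds for 16 hr at 37 °C. Caspase-3/7 activity was then read as luminescence from peptide-aminoluciferin cleavage. AC50 came from Hill fits, normalized to DMSO and 100 uM tamoxifen.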

[6] = Cellular Toxicity (caspase-3) HUV-EC-C (AID 656)
Outline: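 HUV-EC-C endothelial cells, 1000/well, were pre-incubated 5 hr at 37°C, then exposed to compounds for 16 hr at 37°C. Caspase-Glo 3/7 luminescence was read after 20 min at room temperature. AC50 came from Hill fits, normalized to DMSO and 100 uM tamoxifen.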

[7] = Cellular Toxicity (caspase-3) SHSY5Y (AID 657)
Outline: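 SH-SY5Y human neuroblastoma cells (1500/well) were treated with compounds for 16 h at 37 °C, then Caspase-Glo 3/7 luminescence was read after 1 h at room temperature. Data normalized to DMSO and 10 uM staurosporine; AC50 from Hill fits.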

[8] = Cellular Toxicity (caspase-3) BJ (AID 658);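 note: 0% = DMSO basal and 100% = 10 µM staurosporine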
Outline: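 Luminescent aminoluciferin-substrate cleavage reports caspase 3/7 activity in normal human BJ fibroblasts after 16 hr compound exposure at 37 °C. Normalized to DMSO (basal) and 10 uM staurosporine (100%); AC50 from Hill fit of concentration-response.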

[9] = Cellular Toxicity (caspase-3) MRC-5 (AID 659);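 note: 0% = DMSO basal and 100% = 10 µM staurosporine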
Outline: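 Luminescence from caspase-cleaved aminoluciferin substrate (Caspase-Glo 3/7, 1 hr RT) reports caspase 3/7 activity in MRC-5 lung fibroblasts after 16 hr compound exposure. Normalized to DMSO basal and 10 uM staurosporine as 100%; AC50 from Hill fits.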

[10] = Cellular Toxicity (caspase-3) Mesangial (AID 660); details: mesangial cells, normalized: DMSO 0%, 100 µM tamoxifen 100%; at 91.7 µM (top of the series);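 note: cells exposed to compound for 16 h before the caspase read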
Outline: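 Human renal glomerular mesangial cells (1000/well) were treated with compounds for 16 h at 37 °C in complete medium, then caspase 3/7 activity was read by Caspase-Glo luminescence. Data were normalized to DMSO and 100 uM tamoxifen; AC50 from Hill fits.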

[11] = Cellular Toxicity (caspase-3) SK-N-SH (AID 661);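 note: 0% = DMSO basal and 100% = 10 µM staurosporine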
Outline: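 SK-N-SH human neuroblastoma cells (1500/well) were treated with compounds for 16 hr at 37 °C in complete medium; caspase 3/7 activity was read by Caspase-Glo luminescence. AC50 came from Hill fits of data normalized to DMSO and 10 uM staurosporine.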

[12] = Cellular Toxicity (caspase-3) H-4-II-E (AID 663); details: H-4-II-E rat hepatoma, scaled: DMSO 0%, 100 µM tamoxifen 100%; at 92.2 µM (top of the series);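 note: cells exposed to compound for 16 hr before readout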
Outline: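 Luminescence from caspase-cleaved aminoluciferin substrate, read 20 min after reagent addition, reports caspase 3/7 activation in rat H-4-II-E cells after 16 hr compound exposure. Normalized to DMSO (basal) and 100 uM tamoxifen (100%); AC50 from Hill fits.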

[13] = Cellular Toxicity (caspase-3) Hek293 (AID 664); details: HEK293 caspase-3 activation, DMSO = 0%, 100 µM tamoxifen = 100%; at 92.2 µM (top of the series);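 note: cells exposed to compound for 16 h at 37 °C before readout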
Outline: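 HEK293 cells were exposed to compounds in complete medium for 16 hr at 37 °C, then caspase-3/7 activity was read by Caspase-Glo 3/7 luminescence after 20 min at room temperature. Data normalized to DMSO and 100 uM tamoxifen; AC50 from Hill fits.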

[14] = Cellular Toxicity (caspase-3) N2a (AID 665);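 note: compound exposure lasted 16 h at 37 °C before readout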
Outline: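 Mouse N2a neuroblastoma cells (1500/well) were treated with compounds for 16 h at 37 °C, then caspase-3/7 activity was read by Caspase-Glo luminescence after 1 h at room temperature. Data were normalized to DMSO and 10 uM staurosporine; AC50 from Hill fits.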

[15] = Cellular Toxicity (caspase-3) NIH 3T3 (AID 666);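 note: 0% = DMSO basal and 100% = 100 µM tamoxifen stimulation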
Outline: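 Mouse NIH 3T3 fibroblasts (1000 cells/well) were treated with compound for 16 hr at 37°C in complete medium; caspase-3/7 activity was read by Caspase-Glo luminescence. Normalized to DMSO and 100 uM tamoxifen; AC50 from Hill fits.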

[16] = Cellular Toxicity (caspase-3) Renal Proximal Tubule (AID 667); details: Potency: caspase-3 activation;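 note: cells exposed to compound for 16 hours at 37 °C before detection; 0% = DMSO basal and 100% = 10 µM staurosporine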
Outline: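 Primary rat proximal tubule cells, 1000/well, 5 h plating at 37 °C, then compound 16 h at 37 °C. Caspase-Glo 3/7 reagent, 1 h RT, luminescence. Normalized to DMSO (basal) and 10 uM staurosporine (100%); Hill-fit AC50.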

[17] = molecular target: Cytochrome P450 3A4 (Homo sapiens) (UniProt P08684); experiment: qHTS Assay for Inhibitors and Substrates of Cytochrome P450 3A4 (AID 884); note: % is set by controls: 0 for no effect and ±100 for the full control effect; nearly all actives have a fitted effect of over 50% in size
Outline: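 20 nM human CYP3A4 with 25 uM Luciferin-PPXE (at KM) in 200 mM KPO4, preincubated 10 min with compound; NADPH regeneration started a 60 min RT reaction. Luciferin detected by luminescence, normalized to 57 uM ketoconazole as full inhibition.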

[18] = Cell Viability - LYMP2-001 (AID 921);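 note: 0% = DMSO only and full inhibition = tetraoctylammonium bromide control wells; nearly all actives have a fitted effect of over 70% in size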
Outline: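 Human lymphoblastoid cells (Coriell), 2500 per well, were preincubated 5 hr at 37 C, then exposed to compounds in complete medium for 24 hr at 37 C. Cellular ATP was read by CellTiter-Glo luminescence; AC50 from Hill fits of concentration-response data.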

[19] = Cellular Toxicity (caspase-3) Jurkat (AID 655); details: Jurkat caspase-3 activation, luminescence; caspase-3 activation: at 92.2 µM (top of the series), DMSO = 0%, tamoxifen = 100%;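 note: cells exposed to compound for 16 h at 37 °C before reading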
Outline: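 Jurkat cells (5000/well) in complete medium were treated with compounds for 16 hr at 37 °C, then Caspase-Glo 3/7 luminescence was read after 20 min at room temperature. Data normalized to DMSO (basal) and 100 uM tamoxifen (100%); AC50 from Hill fit.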

Chain of Cytochrome P450 3A4 (Homo sapiens) (P08684 whole entry, looked up): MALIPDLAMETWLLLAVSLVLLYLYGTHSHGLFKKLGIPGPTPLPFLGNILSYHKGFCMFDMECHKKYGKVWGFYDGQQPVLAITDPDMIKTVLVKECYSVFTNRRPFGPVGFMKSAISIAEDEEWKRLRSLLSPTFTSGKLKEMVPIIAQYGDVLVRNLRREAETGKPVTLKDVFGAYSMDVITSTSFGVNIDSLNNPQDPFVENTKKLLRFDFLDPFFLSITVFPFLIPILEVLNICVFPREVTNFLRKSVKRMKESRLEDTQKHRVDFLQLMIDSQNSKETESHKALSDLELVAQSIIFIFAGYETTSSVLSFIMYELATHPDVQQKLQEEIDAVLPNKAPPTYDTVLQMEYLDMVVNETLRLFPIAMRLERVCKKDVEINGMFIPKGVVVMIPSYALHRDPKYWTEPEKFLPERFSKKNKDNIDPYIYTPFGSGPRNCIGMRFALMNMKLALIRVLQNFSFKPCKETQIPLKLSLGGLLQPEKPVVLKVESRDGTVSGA

O=C1C=CCCC1
inactive: Potency [1] | Potency [2] | Potency [3] | Potency [4] | Potency [5] | outcome [6] | outcome [7] | outcome [8] | outcome [9] | caspase-3 activation [10] -1.96% | outcome [11] | caspase-3 activation [12] 0.0441% | caspase-3 activation [13] 3.14% | outcome [14] | outcome [15] | Potency [16] | Potency [17] | Potency [18]

CCC1CO1 (stereo not drawn)
inactive: Potency [1] | Potency [2] | Potency [3] | Potency [4] | Potency [5] | outcome [6] | outcome [7] | outcome [8] | outcome [9] | caspase-3 activation [10] 0.872% | outcome [11] | caspase-3 activation [12] 2.93% | caspase-3 activation [13] -0.425% | outcome [14] | outcome [15] | Potency [16] | Potency [17] | Potency [18]

CCC(O)C(C)(C)C (stereo not drawn)
inactive: Potency [1] | Potency [2] | Potency [3] | Potency [4] | Potency [5] | outcome [6] | outcome [7] | outcome [8] | outcome [9] | outcome [11] | caspase-3 activation [12] -0.43% | caspase-3 activation [13] 1.79% | outcome [14] | outcome [15] | Potency [16] | Potency [17] | Potency [18]

CC(C)Nc1ccccc1
inactive: Potency [1] | Potency [2] | Potency [3] | Potency [4] | Potency [5] | caspase-3 activation [19] 2.39% | outcome [7] | outcome [8] | outcome [9] | caspase-3 activation [10] 1.26% | outcome [11] | caspase-3 activation [12] 0.457% | caspase-3 activation [13] 2.55% | outcome [14] | outcome [15] | Potency [16] | Potency [18]

C1CCCC1
inactive: Potency [1] | Potency [2] | Potency [3] | Potency [4] | Potency [5] | caspase-3 activation [19] -0.234% | outcome [7] | outcome [9] | outcome [11] | caspase-3 activation [12] -0.556% | caspase-3 activation [13] 0.0682% | outcome [14] | outcome [15] | Potency [16] | Potency [17] | Potency [18]

Nc1cccc2c(=O)[nH][nH]c(=O)c12
inactive: Potency [1] | Potency [2] | Potency [3] | Potency [4] | Potency [5] | caspase-3 activation [19] 0.167% | outcome [7] | outcome [8] | caspase-3 activation [10] -0.301% | outcome [11] | caspase-3 activation [12] 0.0355% | caspase-3 activation [13] -1.17% | outcome [14] | outcome [15] | Potency [16] | Potency [17] | Potency [18]

CC(=O)OC(C)=O
inactive: Potency [1] | Potency [2] | Potency [3] | Potency [4] | Potency [5] | outcome [6] | outcome [7] | outcome [8] | outcome [9] | caspase-3 activation [10] 0.184% | outcome [11] | caspase-3 activation [12] -0.382% | caspase-3 activation [13] -0.384% | outcome [14] | outcome [15] | Potency [16] | Potency [17] | Potency [18]

CCOCCOCC
inactive: Potency [1] | Potency [2] | Potency [3] | Potency [4] | Potency [5] | caspase-3 activation [19] 1.67% | outcome [7] | outcome [8] | outcome [9] | caspase-3 activation [10] 0.404% | outcome [11] | caspase-3 activation [12] 1.77% | caspase-3 activation [13] 4.51% | outcome [14] | outcome [15] | Potency [16] | Potency [18]
